Source: PubChem
IL-2 act: activators of IL-2; IL-2 activation reporter assay, cell-based qHTS; stimulated with anti-CD3/CD4/CD28 beads; in transgenic mouse T cells; activation, % (series mostly up to about 46 µM); 360,000 tested, 0.065% active; in the data active means activation above about 50%; inconclusive means mostly about 30% to 49%; further: 0% is about no effect
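Quantitative HTS in unstimulated transgenic mouse T cells, with memory T cells as non-tolerant control and PMA/ionomycin as tolerance-bypass control. Compound pretreatment lasted 60 minutes before 18 h bead stimulation; EGFP/DsRed fluorescence read.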
ALOX12 inh: blocks human arachidonate 12S-lipoxygenase; 580,000 tested, 1.1% active; Potency, µM (highest dose often 108 µM), for the others: top-dose activity change, negative = inhibition, actives largely listed as inhibitors; AID 1671190; purified 12hLO, xylenol orange hydroperoxide absorbance; P18054; further: potency means the concentration at half of the fitted maximal effect; on the % scale 0 is the no-effect control and ±100 the full control effect
Target sequence (P18054 whole entry, looked up): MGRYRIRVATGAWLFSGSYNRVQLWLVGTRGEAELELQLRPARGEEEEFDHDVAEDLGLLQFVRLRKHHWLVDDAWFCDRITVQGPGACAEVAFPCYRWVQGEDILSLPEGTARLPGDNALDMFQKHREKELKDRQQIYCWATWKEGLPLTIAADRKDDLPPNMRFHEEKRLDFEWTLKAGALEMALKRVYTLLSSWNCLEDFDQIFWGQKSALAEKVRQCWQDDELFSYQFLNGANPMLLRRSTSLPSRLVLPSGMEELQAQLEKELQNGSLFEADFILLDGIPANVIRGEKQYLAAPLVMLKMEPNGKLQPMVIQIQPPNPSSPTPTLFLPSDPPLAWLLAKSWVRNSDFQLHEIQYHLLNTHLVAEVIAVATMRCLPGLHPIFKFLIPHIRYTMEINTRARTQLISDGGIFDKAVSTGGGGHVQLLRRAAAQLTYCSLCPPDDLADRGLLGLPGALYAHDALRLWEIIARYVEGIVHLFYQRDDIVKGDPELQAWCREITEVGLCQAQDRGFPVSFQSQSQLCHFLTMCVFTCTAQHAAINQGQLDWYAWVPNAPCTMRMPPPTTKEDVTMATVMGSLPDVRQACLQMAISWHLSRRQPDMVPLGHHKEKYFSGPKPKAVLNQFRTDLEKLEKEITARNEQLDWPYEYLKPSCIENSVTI
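Purified human 12hLO (150 nM final) in 25 mM Hepes, 0.01% Triton X-100, pH 7.0 was preincubated 15 min at room temperature with compound. Then 40 uM arachidonic acid was added, 30 min. Hydroperoxide was read by Fe-XO absorbance ratio 573/405 nm.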
uPA surface inh: cell surface uPA generation inhibition | cell surface uPA generation assay, qHTS | Potency, µM (top dose mostly 38.3 µM), for the others: at the highest dose activity change, negative = inhibition, usual class: inhibitors | 330,000 tested, 0.31% active | AID 540303; active means well fitted inhibition curve with a large enough effect; inconclusive means small, poorly fitted or top-dose-only effect; inactive means no such curve, though single readings can be large or run the other way; tested in mouse RAW 264.7 cells; further: potency means the concentration at half of the fitted maximal effect; on the % scale 0 is the no-effect control and ±100 the full control effect; nearly all actives have a fitted effect of over 55% in size
Nrf2 ARE act: Nrf2 pathway activation; Potency, µM (series often up to 46.1 µM), for inactives: at the highest dose activation, usual class: activators; AREc32 ARE-luciferase reporter (MCF7-derived line), luminescence, 24 h; AID 624171; 410,000 tested, 0.31% active; further: potency means the concentration at half of the fitted maximal effect; % of control where 0% means no effect; nearly all actives have a fitted effect of over 65% in size
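Each well held 1000 AREc32 cells, which were incubated with compound for 24 hr at 37 deg C after overnight attachment, and ARE reporter activity was quantified by firefly luciferase luminescence.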
a7 integrin act: activators of alpha7 integrin expression for muscular dystrophy; alpha7betagal myoblasts, beta-gal FDG fluorescence, 48 h; AID 624291; 350,000 tested, 0.064% active; Potency, µM (series often up to 38.3 µM), for inactives: top-dose activation, actives largely listed as activators;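 further: potency means the concentration at half of the fitted maximal effect; 100% = response of the positive control SU9516; nearly all actives have a fitted effect of over 60% in size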
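Alpha7betagal+/- myoblasts (passage 13) were plated 16-24 hr, then exposed to compounds (1:260 dilution of DMSO stock) for 48 hours at 37C. After MPER lysis, β-galactosidase reporter activity was read as FDG fluorescence (ex 480/em 540) after 30 minutes.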
Numbers without * were called inactive; u = inconclusive; x = not tested or not shown; ! = a repeat was not active; [ ] = dose if it differs, or a comment. Sampled rows, rich in hits. Any-hit rate of the full collection: about 1.5%. Unless noted, the call rests on the fitted dose curve; in most records, active means well fitted curve in the direction sought with a large enough effect; inconclusive means small, poorly fitted or top-dose-only effect, or another doubt; inactive means no such curve, though single readings can be large; an effect the other way counts as inactive or inconclusive.

SMILES | IL-2 act | ALOX12 inh | uPA surface inh | Nrf2 ARE act | a7 integrin act
COc1ccc(NS(=O)(=O)c2ccc(NC(=S)NC(=O)c3cccc(F)c3)cc2)nn1 | -2.6 | 39.8µM* | -10.4% | 4.3% | 19.8%
O=C1/C(=C/c2ccc(F)c(F)c2)Cc2ccccc21 | x | 1.2% | x | x | x
COc1cc(CNc2ccc3c(c2)CCC3)cc(OC)c1O | -0.2 | 1.12µM* | x | 2.2% | -13.6%
O=C(CNC(=O)c1ccccc1F)N/N=C/c1cc(Br)ccc1OCc1ccccc1 | -0.8 | -1.9% | 10.9% | 3.6% | 0.0%
Cc1ccc(C)c(NC(=O)CN(C)C(=O)c2ccc(-c3ccc(Cl)cc3)o2)c1 | -4.0 | -11.3% | -5.0% | 0.0% | -32.4%
Cc1ccc(/C=N/Nc2nc(C)cc(C)n2)cc1 | -2.4 | u | -2.4% | 3.3% | 4.8%
NNCCc1ccccc1 | -0.1 | 5.44µM*! | 3.7% | 5.8% | x
O=C(CCc1ccsc1)N(Cc1ccco1)C1CC1 | x | 15.8µM* | x | x | x
N#C/C(=C\c1ccncc1)c1ccccn1 | -4.5 | -11.6% | -11.9% | 4.9% | u
Cc1nn2c(-c3ccccc3)nnc2c2ccccc12 | -2.4 | -2.3% | -2.4% | 3.98µM* | 9.1%
CCCOc1ccc(/C=C2/C(=O)ON=C2C)cc1OCC | 2.9 | u | -5.7% | 0.2% | -13.3%
COc1ccc(CC2CCOC3(CCN(C(=O)Nc4ccccc4F)CC3)C2)cc1 (configuration not stated) | x | 17.7% | x | x | x
O=C(NC(=S)Nc1cc(Cl)ccc1N1CCOCC1)c1ccc(-c2cccc(Cl)c2)o1 | 0.1 | -13.0% | x | -0.3% | 4.9%[7.66 µM]
COc1ccc(C(=O)Nc2ccc(C3(C)CC=NO3)cc2)cc1 (configuration not stated) | x | 6.0% | x | x | x
COc1cccc(/C=C/C(=O)c2ccc[nH]2)c1 | 2.1 | 0.0% | -9.1% | 15.8µM* | -2.1%
CN1CCS/C1=C\C=C1/SC(=S)N(CC(=O)O)C1=O | 64.7* | -16.0% | -3.9% | 0.0% | 6.0%
O=C(CSc1nc(-c2ccc(F)cc2)cc(C(F)(F)F)n1)NC1CCCCC1 | x | 10.4% | x | x | x
O=C(Nc1ccccc1O)c1ccc(NS(=O)(=O)c2cccc3cccnc23)cc1 | -1.3 | 1.7% | 7.08µM* | 11.2µM* | -3.9%
CN(C)C(=O)COC(=O)c1cc(-c2ccc(Cl)s2)nc2ccccc12 | x | -22.0% | x | x | x
Cc1ccc2c(c1)[C@H]1[C@H](CO2)[C@H](c2ccccc2)[C@]2(C)C(=O)Nc3cc(F)ccc3C(=O)N12 | 0.5 | 1.4% | 7.08µM* | 3.4% | -25.1%
Cn1nc(C(=O)N2CCCC(CN3CCCC3)CC2)c2ccccc21 (configuration not stated) | x | 88.4% | x | x | x
CCc1nc2c(OCc3cccc(Cl)c3)cccn2c1N(C)C(=O)C(C)C | -0.5 | x | x | 3.3% | x
Cc1ccc(C(=O)O)cc1NC(=S)NC(=O)c1ccc(-c2ccccc2)cc1 | 0.3 | 8.91µM* | -13.8% | 1.8% | 18.9%
Cc1nn(-c2ccccc2)c(Cl)c1/C=C1\SC(=S)NC1=O | -1.8 | 25.1µM* | -11.4% | 4.5% | -40.8%
COC(=O)c1c(C)sc(-c2c(-c3ccc(F)cc3)[nH]c3[nH]c(=O)[nH]c(=O)c23)c1O | x | 44.7µM* | x | -0.9% | x
SMILES | IL-2 act | ALOX12 inh | uPA surface inh | Nrf2 ARE act | a7 integrin act
Cc1ccccc1CN1CCNC(=O)C1CC(=O)NC1CCCCCCC1 (configuration not stated) | -2.3 | -22.3% | 1.7% | -0.6% | 12.8%
Cc1ccc(S(=O)(=O)N2CCC(CCC(=O)O)CC2)cc1 | x | 3.1% | x | x | x
O=C(NCc1ccccc1)C1=NO[C@@H]2CN(Cc3ccc(O)c(Cl)c3)C[C@H]12 | x | -1.3%[176 µM] | x | x | x
CN(Cc1nc2ccsc2c(=O)[nH]1)C(=O)c1cnn(-c2ccc(Cl)cc2)c1 | x | 0.5% | x | x | x
COc1ccc(-c2nn(-c3ccc(F)cc3)c(OC(C)=O)c2-c2ccc(NC(C)=O)cc2)cc1OC | x | 11.2µM* | x | x | x
N/C(=N\OC(=O)c1cccc(F)c1)c1ccccc1 | 0.5 | 12.7% | 0.0% | 11.2µM* | 20.4%
N#Cc1c(-c2ccccc2)cc(C2CC2)nc1N | -1.2 | 6.5% | -7.9% | 1.7% | -44.4%
Cc1cccc(/C=N/Nc2ccc(Cl)c(Cl)c2)c1 | x | 5.62µM* | x | x | x
COc1ccc(S(=O)(=O)N2CCN(Cc3cc(OC)c(OC)c(OC)c3)CC2)cc1 | 0.6 | 0.708µM* | -2.4% | 2.2% | 4.2%
Cc1ccc(Sc2cnn(-c3ccccc3)c(=O)c2Cl)cc1 | -0.4 | 458.4% | -14.9% | 5.01µM* | 0.0%
